Measurements from PubChem BioAssay AID2187 (The Scripps Research Institute Molecular Screening Center, 2009).
The whole screen tested about 1,300 compounds, of which about 1,200 (92%) were called active.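 The calls were made as follows: active = inhibition of the VIM-2 beta-lactamase enzyme above about 11% from the earlier first-round screen (limit read from the data); inactive = the rest.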 So high a share suggests a set chosen from earlier hits. Not all results are given here.

The molecules below were run on VIM-2 metallo-beta-lactamase (Pseudomonas aeruginosa) (assay: VIM-2 metallo-beta-lactamase inhibitors, confirmation, biochemical, epi-absorbance, hits shared with IMP-1 screen (AID 2187;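 also: 0% = VIM-2 with DMSO and 100% = buffer wells without enzyme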)). Conditions: purified VIM-2, nitrocefin hydrolysis, at 5.6 µM, hits give high values.

inhibition, inactive:
CCCc1ccc(OCCNC(=O)c2ccco2)cc1 0.92%

inhibition, active:
CCOc1cc(/C=C2\SC(N3CCCCC3)=NC2=O)ccc1O 19%, COc1cc(NC(=O)C2=C(C)OCCS2)c(Cl)cc1C(=O)NCCN1CCN(C)CC1 34.3%, Cc1cc([N+](=O)[O-])c(-c2ccc(/C=N/n3cnnc3)o2)cc1Cl 67.5%, C=CCn1c(-c2ccccc2OCC)n[nH]c1=S 24.7%, CNC(=O)c1ccsc1NC(=O)c1ccc(S(=O)(=O)N2CCOCC2)cc1 26.7%, Nc1nnc2c(C(F)(F)F)nc3ccccc3n12 21.3%, Nc1cccc2c1C(=O)N(Cc1nnc(-c3ccccc3Br)o1)C2=O 18.7%, Cc1cc(NCc2ccco2)n2c(nc3ccccc32)c1C#N 53%, Cc1nc2ccccc2c2oc(C(=O)NCCCN3CCC(C)CC3)cc12 29.2%, Cc1cccn2c(=O)c(C=O)c(Nc3ccc(S(N)(=O)=O)cc3)nc12 26.6%, Cn1c(-c2sccc2OCc2cccc(C(F)(F)F)c2)n[nH]c1=S 37.3%, O=C(NC(=S)Nc1ccccc1C(=O)O)c1ccc(-c2ccc(Br)cc2)o1 8.47%, Cn1c2ccccc2c(=O)c2c(O)cccc21 38.6%, CN(C)CCNc1ccc(-c2n[nH]c(=O)c3ccccc23)cc1[N+](=O)[O-] 84.4%, CC(NS(=O)(=O)c1ccccc1)c1n[nH]c(=S)n1-c1ccccc1 (configuration not stated) 28.1%, COc1ccc(-c2nn3c(-c4ccccc4)nnc3s2)cc1OC 34.6%, Clc1cc(-c2ccc(/C=N/n3cnnc3)o2)ccc1Br 57%, COc1ccc(Cc2nnc(NS(=O)(=O)Cc3ccccc3)s2)cc1 21.1%, O=C(COc1cc2oc(=O)c3c(c2cc1Cl)CCC3)NCCCN1CCOCC1 34.9%, Cc1ccc(Cl)cc1-c1ccc(/C=N/n2cnnc2)o1 41.2%, CC(=O)c1ccc(-c2ccc(Cn3c(C)nc4cc(N)c(C)nc43)cc2)cc1 26.6%, CCN1CCCC1CNC(=O)c1cc2c(=O)n(C)c3ccccc3c2n1C (configuration not stated) 32.5%, Cn1c(=O)c2c(nc(N3CCOCC3)n2CCNC2=NCCC2)n(C)c1=O 28%, COc1cc(/C=N/Nc2nn3cnnc3c3ccccc23)cc(OC)c1OC 53.9%, CC1CCCC(C)N1CCCNC(=O)c1cc2c(=O)n(C)c3ccccc3c2n1C (configuration not stated) 29.3%, CCN1CCN(CCNC(=O)c2ccc3c(c2)NC(=O)/C(=C\c2ccc(OC)c(OC)c2)S3)CC1 30.4%, Cc1ccc2nc(C)c3c(c2c1)N(c1ccccc1)CC3 25.2%, O=c1[nH]c(-c2ccccc2)c(-c2ccccc2)[nH]1 45.7%, CC(C)(C)CC(=O)Nc1nnc(SCC(=O)NCc2cccs2)s1 27.4%, CCc1cc(=O)oc2cc(C)cc(OCC(=O)N3CCC[C@@H]3C(=O)O)c12 19.7%, CCOC(=O)N1CCN(C(=O)C2CCN(c3ncnc4c3sc3cccc(F)c34)CC2)CC1 22%, CCOCCCNc1c(CC)c(C)c(C#N)c2nc3ccccc3n12 20.6%, COc1nc(N=C(N)N)nc2c(C)cccc12 24.9%, COC(=O)c1ccc(-c2noc(CN(Cc3ccccn3)CC3CCCO3)n2)cc1 (configuration not stated) 26.8%, CN1CCN(c2ccc(NC(=O)c3ccc4c(c3)[nH]c(=O)n4Cc3ccc(F)cc3)cc2)CC1 33.6%, CCC1CCCCN1CCCNC(=O)c1cc2c(Cl)nc3ccccc3c2s1 (configuration not stated) 32.2%, O=C(NCCCN1CCOCC1)c1cnn2c(-c3ccccc3)cc(-c3ccccc3)nc12 45.4%, CCN1CCN(C(=O)Cn2nc(C)n3c(cc4c(OC)cccc43)c2=O)CC1 41.4%, COC(=O)c1c(NC(=O)c2ccc(S(=O)(=O)N3CCOCC3)cc2)sc2c1CCN(C(C)C)C2 71.3%, O=C1Nc2cc(C(=O)N3CCC(N4CCCCC4)CC3)ccc2S/C1=C\c1ccccc1 38.5%, CCN(CC)c1ccc2cc(C(N)=O)/c(=N\NC(=O)c3ccncc3)oc2c1 37.4%, COc1ccc(CCn2c(=N)c(C(=O)NCC3CCCO3)cc3c(=O)n4cccc(C)c4nc32)cc1OC (configuration not stated) 27.6%, NC(=O)C1CCN(C(=O)COc2ccc3c4c(c(=O)oc3c2)CCC4)CC1 22.5%, COc1ccc(Nc2cc(C)nc(-n3nc(C)cc3C)n2)cc1 25.1%, Cc1cc(-c2ccc(/C=N/n3cnnc3)o2)c([N+](=O)[O-])cc1C 69.9%, COc1cc(-c2nn3c(-c4cccc(C)c4)nnc3s2)cc(OC)c1OC 22.1%, Fc1ccc(-c2ccc(CNCc3ccccn3)o2)cc1Cl 54.3%, COc1ccc(/C=N/N(C)C2=NS(=O)(=O)c3ccccc32)cc1OC 20.6%, CCN(CC)CCOc1ccc2c(c1)C(=NNC(=O)c1ccccn1)c1cc(OCCN(CC)CC)ccc1-2 43.4%, Cc1cc(C)c2nc3nc(C)cc(C)c3c(N)c2c1 28.1%, CCOc1cc(/C=C2\SC(N3CCCC(C)C3)=NC2=O)ccc1O (configuration not stated) 20.7%
